{"source": "PubChem BioAssay (NCATS)", "note": "Inconclusive results are not listed. Unmarked numbers belong to inactive results. Calls come from the whole dose curve; as a rule, active = well fitted cell-killing curve with a large enough effect; inconclusive = small, poorly fitted or top-dose-only effect; inactive = flat fitted curve, though single readings scatter.", "data": [{"test": "Cellular viability qHTS for adrenocortical cancer (ACC) cell line NCI-H295R (AID 1963990);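 note: 0% = DMSO only wells and -100% = full killing with cytotoxic reference compound; nearly all actives have a fitted effect of over 60% in size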", "conditions": "CellTiter-Glo ATP luminescence, 48 h; series mostly up to 46.1 µM; activity change, negative = viability loss: at the top concentration", "summary_of_the_method": "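Adrenocortical carcinoma cells, suspended at 300 000 cells/mL in serum-free DMEM plus ITS, rested overnight before pin transfer of compound. After two days' incubation, ATP-dependent luminescence was recorded and curve-fitted.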", "units": {"activity change, negative = viability loss": "%"}, "values": [{"smiles": "NS(=O)(=O)c1cc2c(cc1C(F)(F)F)NC(Cc1ccccc1)NS2(=O)=O", "note": "(centres undefined)", "activity change, negative = viability loss": -19.5}, {"smiles": "N[C@@H]1CN(c2c(F)cc3c(=O)c(C(=O)O)cn([C@@H]4C[C@@H]4F)c3c2Cl)CC12CC2", "activity change, negative = viability loss": -10.5}, {"smiles": "Cc1ccc(C(=O)C(=O)O)cc1C", "activity change, negative = viability loss": -21.1}, {"smiles": "CNCc1ccccc1", "activity change, negative = viability loss": 0.248}]}]}
